The results in this text go back to ChEMBL document CHEMBL1961873, “Compounds: GSK PKIS; Assays: Nanosyn kinase panel” (2012).

Structures are written as SMILES.

Assay [1] concerns the target 5'-AMP-activated protein kinase catalytic subunit alpha-2 (Homo sapiens) (UniProt P54646). The following applies: at 1 µM.
The target in assay [2] is T1, NUAK family SNF1-like kinase 1 (Homo sapiens) (UniProt O60285).
T1 sequence (whole entry): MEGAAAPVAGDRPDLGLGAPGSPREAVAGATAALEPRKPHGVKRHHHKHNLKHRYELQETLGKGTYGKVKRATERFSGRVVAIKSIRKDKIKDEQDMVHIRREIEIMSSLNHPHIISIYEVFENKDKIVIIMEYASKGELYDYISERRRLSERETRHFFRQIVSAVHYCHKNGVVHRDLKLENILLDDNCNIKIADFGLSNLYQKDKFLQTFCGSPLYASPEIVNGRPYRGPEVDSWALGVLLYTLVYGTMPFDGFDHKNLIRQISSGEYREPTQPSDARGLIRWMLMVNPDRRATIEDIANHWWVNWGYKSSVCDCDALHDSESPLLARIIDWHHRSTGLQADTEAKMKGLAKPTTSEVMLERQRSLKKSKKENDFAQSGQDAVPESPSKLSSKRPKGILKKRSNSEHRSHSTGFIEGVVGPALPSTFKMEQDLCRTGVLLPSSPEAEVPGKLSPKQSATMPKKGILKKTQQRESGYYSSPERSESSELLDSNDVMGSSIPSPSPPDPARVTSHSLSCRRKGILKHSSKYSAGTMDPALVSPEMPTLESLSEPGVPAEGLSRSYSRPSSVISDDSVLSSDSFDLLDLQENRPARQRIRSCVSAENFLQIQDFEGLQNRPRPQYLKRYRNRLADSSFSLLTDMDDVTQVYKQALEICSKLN
The conditions noted are these: at 0.1 µM.

Assay [3] has as its target T1, NUAK family SNF1-like kinase 1 (Homo sapiens). The following applies: at 1 µM.
Assay [4] deals with T2, Serine/threonine-protein kinase BRSK1 (Homo sapiens) (UniProt Q8TDC3).
T2 sequence (whole entry): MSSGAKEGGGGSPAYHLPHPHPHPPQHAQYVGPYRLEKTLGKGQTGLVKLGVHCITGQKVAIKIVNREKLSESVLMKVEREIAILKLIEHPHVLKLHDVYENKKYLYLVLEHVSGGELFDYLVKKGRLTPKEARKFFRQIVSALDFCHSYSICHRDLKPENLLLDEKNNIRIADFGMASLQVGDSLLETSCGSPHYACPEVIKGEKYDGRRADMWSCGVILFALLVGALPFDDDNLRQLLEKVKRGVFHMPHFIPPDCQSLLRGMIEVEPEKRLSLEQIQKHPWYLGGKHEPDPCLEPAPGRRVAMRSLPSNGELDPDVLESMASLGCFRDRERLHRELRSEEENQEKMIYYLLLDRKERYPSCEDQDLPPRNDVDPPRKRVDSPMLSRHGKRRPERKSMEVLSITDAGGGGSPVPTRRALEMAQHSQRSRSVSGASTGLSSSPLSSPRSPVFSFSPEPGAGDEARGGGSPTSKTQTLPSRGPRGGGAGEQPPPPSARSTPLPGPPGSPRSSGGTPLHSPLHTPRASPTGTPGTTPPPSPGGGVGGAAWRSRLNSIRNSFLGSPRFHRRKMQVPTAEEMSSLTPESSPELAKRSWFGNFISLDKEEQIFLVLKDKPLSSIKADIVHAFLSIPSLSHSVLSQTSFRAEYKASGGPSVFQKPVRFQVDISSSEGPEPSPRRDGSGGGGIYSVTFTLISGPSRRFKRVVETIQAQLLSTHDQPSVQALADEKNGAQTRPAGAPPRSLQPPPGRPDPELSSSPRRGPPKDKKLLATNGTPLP
The following applies: at 0.1 µM.

For assay [5], the target named is T2, Serine/threonine-protein kinase BRSK1 (Homo sapiens). The following applies: at 1 µM.
Assay [6] deals with T3, Serine/threonine-protein kinase BRSK2 (Homo sapiens) (UniProt Q8IWQ3).
T3 sequence (whole entry): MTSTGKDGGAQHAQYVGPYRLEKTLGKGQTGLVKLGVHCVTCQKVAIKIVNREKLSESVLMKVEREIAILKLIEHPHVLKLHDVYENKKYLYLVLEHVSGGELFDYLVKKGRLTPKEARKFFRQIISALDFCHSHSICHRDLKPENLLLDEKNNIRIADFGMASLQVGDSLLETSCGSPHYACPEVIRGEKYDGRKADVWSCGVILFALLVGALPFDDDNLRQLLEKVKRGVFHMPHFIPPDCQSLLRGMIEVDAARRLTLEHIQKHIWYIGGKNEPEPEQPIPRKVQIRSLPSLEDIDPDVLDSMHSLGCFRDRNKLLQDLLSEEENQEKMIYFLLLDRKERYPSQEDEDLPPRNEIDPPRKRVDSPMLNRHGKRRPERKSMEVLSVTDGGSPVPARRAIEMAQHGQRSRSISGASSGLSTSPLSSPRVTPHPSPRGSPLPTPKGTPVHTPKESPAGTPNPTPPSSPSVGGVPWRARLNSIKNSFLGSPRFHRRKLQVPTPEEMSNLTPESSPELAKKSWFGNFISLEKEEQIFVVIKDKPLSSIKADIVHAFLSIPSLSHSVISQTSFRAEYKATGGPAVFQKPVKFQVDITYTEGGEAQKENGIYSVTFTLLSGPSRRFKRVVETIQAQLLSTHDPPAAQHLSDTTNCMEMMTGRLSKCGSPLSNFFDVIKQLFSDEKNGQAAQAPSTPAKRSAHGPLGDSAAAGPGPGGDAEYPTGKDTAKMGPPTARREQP
The conditions noted are these: at 0.1 µM.

In assay [7] the target is T3, Serine/threonine-protein kinase BRSK2 (Homo sapiens). The following applies: at 1 µM.
For assay [8], the target named is Calcium/calmodulin-dependent protein kinase type 1D (Homo sapiens) (UniProt Q8IU85). The following applies: at 0.1 µM.
Chain of Calcium/calmodulin-dependent protein kinase type 1D (Homo sapiens) (Q8IU85 whole entry, looked up): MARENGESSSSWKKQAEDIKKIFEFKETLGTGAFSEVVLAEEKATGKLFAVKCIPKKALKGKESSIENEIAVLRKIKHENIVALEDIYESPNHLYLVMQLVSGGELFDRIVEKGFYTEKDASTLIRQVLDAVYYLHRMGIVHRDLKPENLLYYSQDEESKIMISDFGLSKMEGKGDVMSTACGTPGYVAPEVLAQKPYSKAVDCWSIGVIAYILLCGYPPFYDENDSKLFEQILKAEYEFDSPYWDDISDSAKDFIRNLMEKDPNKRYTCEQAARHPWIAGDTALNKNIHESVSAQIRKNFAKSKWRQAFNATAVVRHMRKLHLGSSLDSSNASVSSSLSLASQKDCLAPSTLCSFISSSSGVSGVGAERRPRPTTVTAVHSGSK
The target is the same in assay [9]. The following applies: at 1 µM.
Assay [10] addresses Calcium/calmodulin-dependent protein kinase type II subunit alpha (Homo sapiens) (UniProt Q9UQM7). The conditions noted are these: at 0.1 µM.
The target is the same in assay [11]. The following applies: at 1 µM.
The target in assay [12] is Calcium/calmodulin-dependent protein kinase type II subunit delta (Homo sapiens) (UniProt Q13557). The following applies: at 0.1 µM.
Chain of Calcium/calmodulin-dependent protein kinase type II subunit delta (Homo sapiens) (Q13557 whole entry): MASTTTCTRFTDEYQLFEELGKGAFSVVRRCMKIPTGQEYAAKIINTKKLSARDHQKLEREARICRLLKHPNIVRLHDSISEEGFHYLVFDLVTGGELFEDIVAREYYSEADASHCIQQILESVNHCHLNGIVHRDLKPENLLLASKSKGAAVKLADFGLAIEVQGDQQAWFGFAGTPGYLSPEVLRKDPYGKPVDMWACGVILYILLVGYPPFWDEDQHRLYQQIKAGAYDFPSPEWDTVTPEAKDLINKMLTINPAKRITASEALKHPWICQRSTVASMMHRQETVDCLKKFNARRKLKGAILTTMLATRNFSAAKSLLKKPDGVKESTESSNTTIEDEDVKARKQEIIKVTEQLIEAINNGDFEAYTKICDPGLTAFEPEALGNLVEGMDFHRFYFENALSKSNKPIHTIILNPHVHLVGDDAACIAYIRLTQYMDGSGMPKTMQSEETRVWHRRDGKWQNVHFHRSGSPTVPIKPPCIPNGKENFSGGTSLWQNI
The target is the same in assay [13]. The following applies: at 1 µM.
In assay [14] the target is T4, Calcium/calmodulin-dependent protein kinase type IV (Homo sapiens) (UniProt Q16566).
T4 sequence (whole entry): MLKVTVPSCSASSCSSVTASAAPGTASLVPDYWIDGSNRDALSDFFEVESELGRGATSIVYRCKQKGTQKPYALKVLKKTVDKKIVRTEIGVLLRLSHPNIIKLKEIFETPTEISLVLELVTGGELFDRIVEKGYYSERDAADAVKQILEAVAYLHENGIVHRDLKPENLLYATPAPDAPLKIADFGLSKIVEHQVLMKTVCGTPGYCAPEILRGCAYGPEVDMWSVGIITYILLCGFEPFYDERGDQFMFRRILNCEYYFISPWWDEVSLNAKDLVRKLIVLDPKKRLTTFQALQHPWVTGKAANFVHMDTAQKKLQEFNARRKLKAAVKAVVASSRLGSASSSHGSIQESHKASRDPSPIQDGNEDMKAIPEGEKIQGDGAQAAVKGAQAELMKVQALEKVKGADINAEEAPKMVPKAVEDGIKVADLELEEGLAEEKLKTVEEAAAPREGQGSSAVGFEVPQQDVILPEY
The following applies: at 0.1 µM.

For assay [15], the target named is T4, Calcium/calmodulin-dependent protein kinase type IV (Homo sapiens). The conditions noted are these: at 1 µM.
Assay [16] addresses T5, Serine/threonine-protein kinase Chk1 (Homo sapiens) (UniProt O14757).
T5 sequence (whole entry): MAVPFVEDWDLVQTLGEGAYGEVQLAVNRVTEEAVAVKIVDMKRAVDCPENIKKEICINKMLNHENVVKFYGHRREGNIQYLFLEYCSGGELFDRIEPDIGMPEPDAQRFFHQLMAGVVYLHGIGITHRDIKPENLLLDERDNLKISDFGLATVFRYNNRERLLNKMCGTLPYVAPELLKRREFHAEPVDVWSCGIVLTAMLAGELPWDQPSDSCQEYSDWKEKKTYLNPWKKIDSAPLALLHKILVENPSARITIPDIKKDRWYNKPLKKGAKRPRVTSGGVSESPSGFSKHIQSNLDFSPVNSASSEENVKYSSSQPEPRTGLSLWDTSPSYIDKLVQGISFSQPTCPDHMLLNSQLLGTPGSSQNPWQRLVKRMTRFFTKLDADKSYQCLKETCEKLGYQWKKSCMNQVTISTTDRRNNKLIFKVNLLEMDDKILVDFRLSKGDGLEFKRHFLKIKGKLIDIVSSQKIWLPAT
The following applies: at 0.1 µM.

Assay [17] deals with T5, Serine/threonine-protein kinase Chk1 (Homo sapiens). The following applies: at 1 µM.
In assay [18] the target is Serine/threonine-protein kinase Chk2 (Homo sapiens) (UniProt O96017). The conditions noted are these: at 0.1 µM.
Chain of Serine/threonine-protein kinase Chk2 (Homo sapiens) (O96017 whole entry): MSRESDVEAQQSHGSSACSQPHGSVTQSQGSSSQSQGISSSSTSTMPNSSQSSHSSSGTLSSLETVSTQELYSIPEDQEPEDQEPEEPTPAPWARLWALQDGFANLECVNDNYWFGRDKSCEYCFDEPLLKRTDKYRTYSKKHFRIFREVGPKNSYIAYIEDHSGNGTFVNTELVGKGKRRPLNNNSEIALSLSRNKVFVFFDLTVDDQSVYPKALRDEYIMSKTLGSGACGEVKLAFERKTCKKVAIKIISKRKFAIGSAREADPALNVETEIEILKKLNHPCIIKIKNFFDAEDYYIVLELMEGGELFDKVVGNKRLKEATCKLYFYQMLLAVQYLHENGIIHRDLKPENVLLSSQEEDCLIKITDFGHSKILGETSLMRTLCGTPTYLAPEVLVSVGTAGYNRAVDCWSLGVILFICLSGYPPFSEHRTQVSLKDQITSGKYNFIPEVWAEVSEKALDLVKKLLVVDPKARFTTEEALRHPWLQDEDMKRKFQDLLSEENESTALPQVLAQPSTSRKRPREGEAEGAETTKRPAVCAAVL
Assay [19] shares this target. The conditions noted are these: at 1 µM.
The target in assay [20] is Death-associated protein kinase 1 (Homo sapiens) (UniProt P53355). The conditions noted are these: at 0.1 µM.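 Further: reported figure is the mean inhibition of DAPK1.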
Chain of Death-associated protein kinase 1 (Homo sapiens) (P53355 whole entry, looked up): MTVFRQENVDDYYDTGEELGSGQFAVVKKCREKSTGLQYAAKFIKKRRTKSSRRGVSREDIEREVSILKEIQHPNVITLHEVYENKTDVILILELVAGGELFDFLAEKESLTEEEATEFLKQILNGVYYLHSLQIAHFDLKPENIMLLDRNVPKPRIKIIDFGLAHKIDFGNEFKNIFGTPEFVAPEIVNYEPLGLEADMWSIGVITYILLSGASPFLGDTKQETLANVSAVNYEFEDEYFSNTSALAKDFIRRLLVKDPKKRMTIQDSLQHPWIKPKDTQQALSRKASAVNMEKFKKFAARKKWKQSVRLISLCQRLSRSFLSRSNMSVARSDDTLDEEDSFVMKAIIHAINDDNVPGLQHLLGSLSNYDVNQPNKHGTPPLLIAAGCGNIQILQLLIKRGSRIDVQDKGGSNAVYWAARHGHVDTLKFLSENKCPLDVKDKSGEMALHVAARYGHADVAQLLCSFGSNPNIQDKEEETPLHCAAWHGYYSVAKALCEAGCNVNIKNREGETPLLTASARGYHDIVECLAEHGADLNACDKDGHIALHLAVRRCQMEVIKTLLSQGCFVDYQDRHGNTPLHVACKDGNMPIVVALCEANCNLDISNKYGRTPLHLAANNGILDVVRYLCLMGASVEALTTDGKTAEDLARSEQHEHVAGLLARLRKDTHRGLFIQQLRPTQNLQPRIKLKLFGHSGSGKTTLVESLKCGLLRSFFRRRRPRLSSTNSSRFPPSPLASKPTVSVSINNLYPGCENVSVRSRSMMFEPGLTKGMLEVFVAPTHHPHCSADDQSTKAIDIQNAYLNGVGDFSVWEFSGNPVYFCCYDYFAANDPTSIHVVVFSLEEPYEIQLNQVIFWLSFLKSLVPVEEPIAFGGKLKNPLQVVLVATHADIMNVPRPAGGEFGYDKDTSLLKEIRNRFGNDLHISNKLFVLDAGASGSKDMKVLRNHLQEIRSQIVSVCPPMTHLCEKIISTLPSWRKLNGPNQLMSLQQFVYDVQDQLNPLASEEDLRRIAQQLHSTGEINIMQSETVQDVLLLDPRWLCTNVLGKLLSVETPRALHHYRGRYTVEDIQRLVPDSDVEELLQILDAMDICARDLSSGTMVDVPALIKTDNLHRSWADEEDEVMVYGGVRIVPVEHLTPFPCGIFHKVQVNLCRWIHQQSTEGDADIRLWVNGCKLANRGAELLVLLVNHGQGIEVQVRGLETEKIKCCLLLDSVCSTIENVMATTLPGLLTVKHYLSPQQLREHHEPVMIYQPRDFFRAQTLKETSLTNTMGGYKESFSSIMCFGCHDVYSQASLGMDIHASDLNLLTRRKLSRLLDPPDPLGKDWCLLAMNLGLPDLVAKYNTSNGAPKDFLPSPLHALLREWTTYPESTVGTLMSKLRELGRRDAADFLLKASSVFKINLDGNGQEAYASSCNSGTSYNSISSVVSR

Chain of Calcium/calmodulin-dependent protein kinase type II subunit alpha (Homo sapiens) (Q9UQM7 whole entry): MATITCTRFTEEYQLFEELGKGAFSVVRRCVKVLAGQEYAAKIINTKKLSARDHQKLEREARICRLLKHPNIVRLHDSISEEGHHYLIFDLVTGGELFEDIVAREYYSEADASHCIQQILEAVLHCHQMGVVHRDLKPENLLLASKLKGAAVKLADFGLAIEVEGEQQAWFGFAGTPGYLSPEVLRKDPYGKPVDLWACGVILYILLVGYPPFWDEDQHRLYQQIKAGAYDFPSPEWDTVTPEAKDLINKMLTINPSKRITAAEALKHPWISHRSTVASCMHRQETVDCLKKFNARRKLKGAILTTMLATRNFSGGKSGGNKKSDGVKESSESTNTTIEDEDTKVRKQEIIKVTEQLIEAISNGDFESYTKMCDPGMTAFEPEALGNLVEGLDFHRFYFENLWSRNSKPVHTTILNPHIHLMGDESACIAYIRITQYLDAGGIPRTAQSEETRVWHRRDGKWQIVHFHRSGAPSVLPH
Chain of 5'-AMP-activated protein kinase catalytic subunit alpha-2 (Homo sapiens) (P54646 whole entry, looked up): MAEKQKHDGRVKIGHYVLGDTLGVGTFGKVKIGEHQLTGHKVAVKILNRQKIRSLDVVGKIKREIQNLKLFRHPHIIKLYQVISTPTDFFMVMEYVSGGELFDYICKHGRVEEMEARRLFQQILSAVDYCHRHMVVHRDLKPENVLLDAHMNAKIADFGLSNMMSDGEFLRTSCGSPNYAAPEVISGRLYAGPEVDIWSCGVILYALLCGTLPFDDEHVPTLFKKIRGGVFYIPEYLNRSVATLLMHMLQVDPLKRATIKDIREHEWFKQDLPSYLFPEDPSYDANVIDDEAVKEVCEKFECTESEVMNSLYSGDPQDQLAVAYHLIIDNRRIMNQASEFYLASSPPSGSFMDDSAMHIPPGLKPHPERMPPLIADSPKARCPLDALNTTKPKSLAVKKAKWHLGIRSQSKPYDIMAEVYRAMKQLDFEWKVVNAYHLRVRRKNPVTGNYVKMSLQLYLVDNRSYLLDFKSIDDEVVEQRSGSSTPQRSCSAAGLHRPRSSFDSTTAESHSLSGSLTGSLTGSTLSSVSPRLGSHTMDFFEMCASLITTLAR

In general, inhibition refers to the change of the read-out against control, counted positive when it falls. Turning to `O=C(Nc1n[nH]c2nc(-c3ccc(O)cc3)c(Br)cc12)C1CC1`, the inhibition in assay [1] was found to be 12.1%; in assay [2] it was 8.05%; in assay [3], 30.2%; in [4], 25.8%; in assay [5] it was 66.8%; in [6], 33.5%. Moreover, the inhibition in assay [7] was determined as 70.2%; in assay [8] it was 3.09%; in assay [9], 14.4%; in assay [10], 4.24%; in assay [11], 8.39%; in assay [12], 6.47%. Besides, the inhibition in assay [13] was 20.1%; in assay [14], -0.14%; in assay [15], 2.12%; in assay [16], 8.74%; in assay [17], 16.8%; in assay [18], 2.09%. Besides, the inhibition in assay [19] came to 4.23%; in assay [20], 5.9%.
For the compound `CCS(=O)(=O)c1ccc(OC)c(Nc2ncc(-c3ccccc3Cl)o2)c1`, the inhibition in assay [1] was 2.95%; in assay [2], 2.27%; in assay [3], 1.46%; in assay [4], -1%; in assay [5], -0.58%; in assay [6], 0.64%. The inhibition was -1.12% in [7]; 0.68% in assay [8]; 1.43% in [9]; 2.2% in [10]; 3.37% in assay [11]; 1.45% in assay [12]. In addition, the inhibition in assay [13] is 1.43%; in [14], 2.52%; in assay [15], 0.4%; in [16], 5.3%; in assay [17], 5.1%; in assay [18], -1.42%. The values for the inhibition in assay [19] and in assay [20] were -0.76% and 4.59%, respectively.
Regarding `Clc1ccc(CNc2nccc(-c3cnn4ncccc34)n2)cc1`, the inhibition in assay [1] was found to be 0.84%; in assay [2] it was 3.31%; in assay [3], 9.78%; in assay [4], 0.41%; in assay [5], 1.49%; in assay [6] it was 1.65%. The inhibition is 4.48% in [7]; 1.73% in assay [8]; 1.01% in [9]; 2.51% in [10]; 4.51% in [11]; 2.06% in assay [12]. Besides, the inhibition amounted to 3.21% in assay [13]; 1.93% in [14]; 1.7% in assay [15]; 2.84% in [16]; 8.27% in assay [17]; 4.34% in assay [18]. The inhibition was found to be 6.1% in [19] and 9.28% in assay [20].
Regarding `Fc1ccc(-c2c(-c3ccncc3)nc3n2CCS3)cc1`, the inhibition is 4.29% in assay [1]; -0.3% in assay [2]; 1.86% in [3]; -0.79% in assay [4]; 0.97% in assay [5]; 0.47% in assay [6]. Moreover, the inhibition is 3.65% in [7]; 2.44% in assay [8]; -0.09% in [9]; 0.37% in assay [10]; 0.88% in [11]; 1.78% in assay [12]. Moreover, the inhibition in assay [13] is 2.01%; in [14], 1.18%; in assay [15], -0.25%; in assay [16], 0.42%; in assay [17], 2.88%; in [18], 1.49%. Besides, the values for the inhibition in [19] and in [20] were 0.52% and -0.64%, respectively.
